Where “and” joins values, the source holds several entries; their conditions need not be identical. Identical values can stand only once. The campaign covered roughly 16,000 compounds. About 2,600 (16%) were called active. Not shown: some 20% with an inconclusive outcome. Calls follow the shape of the dose curve; as a rule, active = well fitted curve in the direction sought with a large enough effect; inconclusive = small, poorly fitted or top-dose-only effect, or effect the other way; inactive = no such curve, though single readings can be large or run the other way. These entries were drawn from the full list.
The compounds below were run against Cytochrome P450 2D6 (Homo sapiens) (UniProt P10635) (assay: Cytochrome panel assay with activity outcomes). Conditions: recombinant CYP, pro-luciferin dealkylation, luminescence, p450-cyp2d6; series mostly up to 57.1 µM; activity, negative = inhibition: at the top concentration.
Chain of Cytochrome P450 2D6 (Homo sapiens) (P10635 whole entry, looked up): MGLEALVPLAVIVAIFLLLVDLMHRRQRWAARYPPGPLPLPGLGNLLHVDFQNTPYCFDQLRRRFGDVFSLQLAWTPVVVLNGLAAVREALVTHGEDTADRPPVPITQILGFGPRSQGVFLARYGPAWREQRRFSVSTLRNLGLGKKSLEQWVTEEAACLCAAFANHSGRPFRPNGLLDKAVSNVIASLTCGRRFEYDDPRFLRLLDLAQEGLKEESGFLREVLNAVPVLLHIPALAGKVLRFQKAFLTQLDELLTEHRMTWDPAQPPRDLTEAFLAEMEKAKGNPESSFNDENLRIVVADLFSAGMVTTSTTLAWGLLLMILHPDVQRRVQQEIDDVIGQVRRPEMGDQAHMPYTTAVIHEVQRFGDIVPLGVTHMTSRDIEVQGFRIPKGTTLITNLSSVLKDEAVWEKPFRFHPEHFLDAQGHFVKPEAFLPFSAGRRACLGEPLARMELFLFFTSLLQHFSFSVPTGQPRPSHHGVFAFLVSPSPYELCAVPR
% is scaled to controls: 0 for no effect and ±100 for the full control effect.

AC50, active:
COc1cccc(-c2cncnc2-n2ccnc2)c1 12.6 µM
COc1ccc(CCC(C)NC2C3CC4CC(C3)CC2C4)cc1 (centres undefined) 3.55 µM
COC(=O)[C@@]1(Cc2ccc(F)cc2)[C@H]2c3cc(C(=O)N4CCCC4)n(Cc4c(CO)[nH]cc(C)c4=O)c3C[C@H]2CN1C(=O)c1ccccc1 12.6 µM
Cc1ccc(-c2[nH]n3c(=O)c4c(nc3c2C)CCCC4)cc1 25.1 µM
Cc1ccc(/C=N/NC(=O)CSc2nc3ccccc3n2C)s1 7.08 µM
Cc1ccc(C(=O)Nc2ccc(Cc3ccncc3)cc2)cc1[N+](=O)[O-] 1.41 µM
Cc1ccc2c(c1)N(CCC(=O)NCc1ccc3c(c1)OCO3)C(=O)CO2 14.1 µM
COc1ccc(C(=O)N/N=C2/SCC(=O)N2Cc2ccc3c(c2)OCO3)cc1OC 15.8 µM
O=C(c1cccc(F)c1)N1CCC2(CCCN(Cc3ccncc3)C2)CC1 7.94 µM
CCN(CC)CCCNC(=O)CC1Sc2ccccc2NC1=O (centres undefined) 5.01 µM
O=C(CCN1CCN(c2ccccc2F)CC1)Nc1ccccc1F 11.2 µM
O=C(Cn1cnc2ccccc21)NC(c1ccccc1)c1ccccc1 7.08 µM
O=C(CNC(=O)c1cccs1)NCC(=O)OCc1ccc(Cl)cc1Cl 3.55 µM
CC(=O)OC[C@@H]1O[C@@H](O/N=C2/C[C@@H](O)[C@@H](O)[C@@H]3[C@@H]4C(=O)N(C5CCCCC5)C(=O)[C@H]4CC[C@H]23)[C@H](OC(C)=O)[C@H](OC(C)=O)[C@@H]1OC(C)=O 3.98 µM
O=C(NCCCN1CCN(c2cccc(Cl)c2)CC1)C1CCC(=O)N1Cc1ccccc1Cl (centres undefined) 5.01 µM
Cc1ccc2ccccc2c1CSc1nc(N)nc2c1ncn2CC(C)C 3.98 µM
O/N=C/c1cc(Cl)ccc1OCc1cccc2ccccc12 15.8 µM
c1cncc(-c2cc(-n3ccnc3)ncn2)c1 15.8 µM
COc1cccc(-c2ccc3ncnc(NCCc4c[nH]c5ccc(OC)cc45)c3c2)c1 2.51 µM
COc1ccc2[nH]cc(CCNc3ncnc4ccc(-c5ccc6c(c5)OCO6)cc34)c2c1 2.51 µM
O=C(NCCCCc1ccccc1)C1CC(c2ccccc2[N+](=O)[O-])=NO1 (centres undefined) 0.1 µM
CN1CCc2c(c3ccccc3n2Cc2ccccc2)C1 3.16 µM
CCc1ccccc1NC(=S)NCc1ccc2c(c1)OCO2 1.26 µM
c1csc(CNc2cc(-c3ccoc3)ncn2)c1 15.8 µM
O=C(CN1CCN(S(=O)(=O)c2ccc(Cl)cc2)CC1)Nc1ccc2c(c1)OCO2 2.51 µM
O=C(COc1ccc(Cl)cc1)N1CCN(Cc2ccc3c(c2)OCO3)CC1 0.2 µM
Cc1ccc(S(N)(=O)=O)cc1NC(=O)/C=C/c1cccs1 14.1 µM

AC50, inactive:
CCCCNC(=O)CSc1nc2cc(OC)c(OC)cc2c(=O)n1Cc1ccc(OC)cc1
Cc1c(Cl)cccc1NC(=O)CCC(=O)NNC(=O)c1ccco1
Cc1cccc(C(=O)NC(=S)N2CCN(C)CC2)c1
O=C1COc2ccccc2CN1

activity, negative = inhibition, inactive:
CC(SCc1cn2cc(Cl)ccc2n1)C(=O)O (centres undefined) -19.2%
Cc1cccc(-n2c(Cn3nc(C)c([N+](=O)[O-])c3C)n[nH]c2=S)c1 3.45%
Cc1cc(Cl)nc(NC(=O)CSc2ccc(Cl)cc2)n1 18.7% [at 11.4 µM]
CCN1C(=O)C(CC(=O)Nc2ccc(OC)cc2)N(Cc2cccnc2)C1=S (centres undefined) -21.7%
CC(=O)c1cccc(NC(=O)CCC2CCCC2)c1 -17.5%
COCCn1c(=O)c(-c2ccccc2)nc2cnc(Nc3cccc(OC)c3)nc21 -0.906%
Nc1nccc(Nc2ccc(S(N)(=O)=O)cc2)n1 -5.16% [at 11.4 µM]
C=CCSc1nnc(NC(=O)COc2ccc3ccccc3c2)s1 -15.8%
COc1ccc(-c2nc3cnc(Nc4cccc(OC)c4)nc3n(Cc3cccs3)c2=O)cc1 4.57%
COc1cc(-c2nnc(-c3ccc(N4CCOCC4)cc3)o2)cc(OC)c1OC -3.51%
CC1(C)CC(=O)C2=C(C1)N(Cc1cccnc1)C(=O)C2(NC(=O)c1cccnc1)C(F)(F)F (centres undefined) 12.6%
O=C(O)CCC(=O)CCC(=O)c1ccccc1 -15.9%
COc1ccc(Oc2ncc3nc(CCc4ccccc4)c(=O)n(C4CC4)c3n2)cc1 -13.8%
Cc1cccc(NS(=O)(=O)c2c(C)n[nH]c2C)c1 -0.85%
CCc1cc2cc(C)c(C)cc2nc1SCC(=O)NNC(=O)c1ccco1 15.9%
CCCCNC(=O)C1C2C=CC3(CN(Cc4ccccc4Cl)C(=O)C13)O2 (centres undefined) -5.2%
O=C(O)C(Cc1cccs1)C(=O)O 21.5% [at 11.4 µM]
COC(=O)Cc1c(C)nc2nc(NCc3ccccc3OC)[nH]n2c1=O -2.97%
O=CN[C@@H](Cc1cnc[nH]1)C(=O)O -4.29% [at 11.4 µM]
Cc1ccccc1-c1nc(N2CCOCC2)c2ccccc2n1 -2.84%
Cc1ccc(NC(=O)C2CCN(S(=O)(=O)c3c(C)n[nH]c3C)CC2)nc1 -1.65%
Cc1nc(S(=O)(=O)NC2CCCCC2)c(C#N)c(C)c1Cl -9.51%
CCOC(=O)c1c(C)nc2sc3c(=O)n(-c4ccc(C)cc4)cnc3c2c1-c1ccc(OC)cc1 -2.22%
CC(=O)Nc1ccc(C#Cc2ccc(NC(C)=O)cc2)cc1 1.93%
O=C(O)CCCCCCCC(=O)O 2.09%
COc1ccc(N2C(=O)CSC2c2cccc(F)c2)c(OC)c1 (centres undefined) 17.9%
CN(C)C(=O)c1ccc(-c2ccc3ncnc(N4CCNCC4)c3c2)cc1 -14%
O=c1cc(N2CCN(c3cccc(Cl)c3)CC2)[nH]c(=O)n1C1CCCCC1 -5.39%
Cc1cc(C)c2cc(C#N)c(NCCOC(=O)c3ccccc3C)nc2c1 6.66%
CCCCNC(=O)NS(=O)(=O)c1cnccc1Sc1ccc(Cl)cc1 16.8%
Cc1nc2cnc(N3CCN(C)CC3)nc2n(C)c1=O 12%
O=C(O)c1cc2c(cc1S(=O)(=O)O)[C@H]1[C@@H]([C@H]3[C@H]2[C@@]2(Cl)C(Cl)=C(Cl)[C@]3(Cl)C2(Cl)Cl)[C@]2(Cl)C(Cl)=C(Cl)[C@@]1(Cl)C2(Cl)Cl -3.51% [at 11.4 µM]
COc1ccc(OC)c(S(=O)(=O)N2CCC(C(=O)Nc3ccc(C)c(C)c3)CC2)c1 -12.1%
COC(=O)[C@H](C)[C@@H]1C[C@@]1(C)[C@@H](NC(=O)OCc1ccccc1)c1ccccc1 -2.56%
COc1cccc(-c2nccc(NCc3cnc(C)cn3)n2)c1 -11.9%
Cc1nnsc1SCC(=O)O 16.2%
COc1ccc(-n2c(=O)c(-c3ccc(F)cc3)nc3cncnc32)cc1 -3.89%
COc1ccc(OCCSc2ncn[nH]2)cc1 -13.2%
NS(=O)(=O)c1ccc(CCNC(=O)C2CCCN2C(=O)OCc2ccccc2)cc1 (centres undefined) -16.8%
Cc1nn(C(C)C(=O)N2CCc3ccccc32)c(C)c1[N+](=O)[O-] (centres undefined) -3.76%
Cc1ccc(OCCCC(=O)Nc2ccccc2C(F)(F)F)cc1 -17.2%
COc1ccc2nc(C)cc(SCC(=O)Nc3c(C)cc(C)cc3C)c2c1 4.42%
COc1ccc(NC(=O)N2CCCC2C(=O)Nc2ccccc2)cc1 (centres undefined) 26.7%
COC(=O)C(Cc1ccc(OC(=O)c2ccc(C(F)(F)F)cc2)cc1)N1Cc2ccccc2C1=O (centres undefined) -11.1%
COC(=O)[C@@]1(Cc2ccc(F)cc2)[C@H]2c3cc(C(=O)N4CCCC4)n(Cc4ccc(S(C)(=O)=O)cc4)c3C[C@H]2CN1C(=O)c1ccccc1 -15.9%
CC(=O)Nc1ccc(S(=O)(=O)NC2(C(F)(F)F)NC(=O)N(c3ccc(Cl)cc3)C2=O)cc1 (centres undefined) 5.87%
CCCNC(=O)OC[C@@H]1O[C@H](CCO/N=C2\c3cc(OC)ccc3O[C@H](c3cccc(OC)c3)[C@H]2O)C=C[C@@H]1Oc1ccc(OC)cc1 -1.45% [at 11.4 µM]
CC(NC(=O)CSc1nc(=O)cc(N)n1CCc1ccccc1)c1ccccc1 (centres undefined) -5.67%
CCNc1ncc2nc(-c3ccc(OC)cc3)c(=O)n(-c3ccc(OC)cc3)c2n1 6.13%
Cc1ccccc1-c1nc(-c2ccc(NC(=O)c3cccs3)cc2)no1 -16.1%
Cc1ccc(Oc2nnc(-c3ccccc3)cc2C#N)cc1 7.73%
CS(=O)(=O)N1CCC[C@@]2(CCN(c3ccccc3)C2)C1 -6.59%
COC(=O)[C@@H]1CC[C@H](C)[C@@H](c2ccc(C)cc2)N1C(=O)c1ccc(/C=N\O[C@@H](C)c2cn([C@H](CO)Cc3ccccc3)nn2)cc1 12.4% [at 11.4 µM] and -16.1% [at 11.4 µM]
Cc1ccc(C2C(C(=O)c3ccco3)=C(O)C(=O)N2c2nnc(C)s2)cc1 (centres undefined) -4.53%
COc1ccc(C(=O)n2nc(-c3ccccc3)nc2SC)cc1 -5.42%
NC[C@](O)(CS(=O)(=O)O)c1ccc(Cl)cc1 17.4%
CN(C)S(=O)(=O)Oc1ccccc1C(=O)Nc1cccc(C(F)(F)F)c1 5.28%
C[C@H](N)C(=O)O 9.23%
ON(CCc1ccccn1)Cc1ccccc1 -0.364% [at 11.4 µM]
COc1ccc(N2CC(C(=O)OCC(=O)c3cccc(OC)c3)CC2=O)cc1 (centres undefined) -5.52%
CCNC(=S)N1CC(C)OC(C)C1 (centres undefined) -0.0504%
Cc1ccc(OCCNC(=O)c2cncc(Br)c2)cc1C -19.2%
O=C(N/C(=C\c1cccnc1)C(=O)N1CCOCC1)c1cccc(Br)c1 5.99%
COCCn1c(=O)c(-c2cc(F)cc(F)c2)nc2cnc(N3CCNCC3)nc21 -10.5%
O=c1oc2cc(Oc3ccc(C(F)(F)F)cc3[N+](=O)[O-])ccc2c2c1CCCC2 20.1%
Cc1cnc(CNc2ncncc2-c2cccc(C#N)c2)cn1 -10.4%
C[C@@H]1O[C@H]2C3=C(C(=O)[C@H]4O[C@@H]4[C@H]3O)[C@@H]1[C@@H]1[C@@H](C)OC=C3[C@H](O)[C@H]4O[C@@H]4/C(=N\OCc4ccccc4)[C@]312 -8.47% [at 11.4 µM]
CCN1C(=O)C(O)(C2COC(C)(C)CC2=O)c2ccccc21 (centres undefined) -0.608%
CC1(C)CC2(CC(C)(C(=O)CSc3nc4ccccc4s3)OC2=O)C(=O)O1 (centres undefined) -16.7%
Cc1ccccc1-n1c(=O)cc(N2CC(C)OC(C)C2)[nH]c1=O (centres undefined) -2.9%
Cc1cc2ccccn2c1C(=O)c1nc(N2CCOCC2)ncc1Cl -6.91%
Clc1ccc2c(c1)C1=C(C(c3ccncc3)O2)C(c2ccc(Br)cc2)n2ncnc2N1 (centres undefined) -28.8%
CN(C)c1ncc2nc(-c3ccc(F)cc3)c(=O)n(CCc3ccccc3)c2n1 0.289%
COc1cc(/C=C(/NC(=O)c2ccccc2)C(=O)Nc2ccccc2)c([N+](=O)[O-])cc1OC -7.54%
COc1ccc(C2/C(=C(/O)c3ccccc3)C(=O)C(=O)N2c2ccccn2)c(OC)c1 (centres undefined) 1.83%
N#CCCn1c(=O)c(-c2ccccc2)nc2cnc(OCc3ccccc3)nc21 0.297%
O=[N+]([O-])c1cccc2cn[nH]c12 10.6%
O=C(Cc1ccc(Br)cc1)OCC(=O)c1ccc2c(c1)OCCO2 -1.3%

— PubChem BioAssay AID1851 (National Center for Advancing Translational Sciences (NCATS), 2009)
